These compounds were tested against AMP-activated protein kinase, AMPK (Homo sapiens) (UniProt P54646+O43741+P54619+Q9UGJ0+Q9Y478+Q13131+Q9UGI9) (assay: AMP-dependent Kinase enzyme assay. An in vitro enzyme assay that detects ADP turnover that is directly proportional to AMPK activity. This uses naive AMPK that is activated during the assay with MK-8722). Settings: 30 µM.
Format: functional
Design: scale not given: direction of the effect not stated beside the values

SMILES | Percent Effect [%]
CC(=O)Nc1ccc(CNC(=O)CNCc2nnc(C)o2)cc1 | -8.94
CN(C)S(=O)(=O)N1CCC(C(O)c2ccc(Cl)cc2)CC1 (stereo unspecified) | 4.77
CC(NC(=O)N1CCC1)c1ccc(S(C)(=O)=O)cc1 (stereo unspecified) | 4.53
O=C(CCCN1CCCCC1)NC(C(=O)O)c1cccc(F)c1 (stereo unspecified) | 14.7
CCCc1ccc(CN2CCC3(CCC(=O)N(C(C)C(=O)O)C3)CC2)o1 (stereo unspecified) | 31.1
COc1ccc(CN2CC[C@@]3(O)CCCC[C@H]3C2)cc1C(=O)O | -10
O=C(NCCN1CCNC1=O)c1cnc(-c2cccnc2)nc1 | 6.47
Cc1cnn(C2CCCN(C(=O)c3cc(-c4cccs4)n[nH]3)C2)c1 (stereo unspecified) | -1.86
Cc1c(NC(=O)N(C)CCn2cnnc2)cccc1OC1CCCC1 | -2.5
CC(=O)N[C@H]1CCO[C@@H](c2cccc(NC(=O)C(C)(C)C)c2)C1 | 7.76
Cc1nc(COC(=O)c2cccnc2C)no1 | 3.04
Cn1cccc1CN(C(=O)CC(CC(=O)O)c1cccs1)C1CC1 (stereo unspecified) | -2.3
Cc1noc(CNc2cc3c(cc2Cl)NC(=O)CO3)n1 | 1.17
CC(=O)NCc1ccc(C(=O)N2CCCc3c(F)ccc(C)c32)o1 | 0.928
O=C1NCCCC12CCN(Cc1ccc(-c3ccccc3)s1)C2 (stereo unspecified) | 6.83
CN(Cc1ccccc1CNC(=O)C1CNC(=O)N1)C1CCCCC1 (stereo unspecified) | -6.64
C[C@@H]1CN(C(=O)C2(Cn3cccn3)CC2)C[C@@]1(O)C1CCC1 | 5.58
CC(C)(C)CC(NC(=O)N1CCS(=O)(=O)CC1)C(F)(F)F (stereo unspecified) | -0.804
NC(=O)c1cc(C2CCCN(Cc3ccc4c(c3)OCCO4)C2)n[nH]1 (stereo unspecified) | 3.64
COc1ccc(C2CN(c3ncccn3)CCN2C(C)=O)cc1 (stereo unspecified) | 21.2
CC(C)(C)CN(CCC#N)C(=O)c1cccc(CN2CCCC2)c1 | 7.06
